Assay outcomes: PubChem BioAssay, NMMLSC
FPRL1 binder: ligands of human FPRL1, also counter-screen for FPR ligands | P25090 | FPRL1-expressing cells, fluorescent ligand binding inhibition, flow cytometry | inhibition, % (concentration not given with the values) | 0.3% of 24,000 active | AID 441
Target sequence (P25090 whole entry, looked up): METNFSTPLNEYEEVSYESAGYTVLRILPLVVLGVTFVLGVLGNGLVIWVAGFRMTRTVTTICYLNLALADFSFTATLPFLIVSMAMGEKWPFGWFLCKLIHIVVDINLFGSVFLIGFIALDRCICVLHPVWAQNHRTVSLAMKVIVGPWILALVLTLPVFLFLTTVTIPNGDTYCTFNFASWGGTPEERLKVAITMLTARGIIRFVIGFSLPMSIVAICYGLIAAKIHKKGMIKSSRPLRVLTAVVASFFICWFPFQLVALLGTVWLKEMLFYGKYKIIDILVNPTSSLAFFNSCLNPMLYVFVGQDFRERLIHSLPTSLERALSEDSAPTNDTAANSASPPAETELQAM
VLA-4 antagonist: blocks LDV-FITC ligand binding to Mn2+-activated human VLA-4 integrin; P13612; Jurkat cells, LDV-FITC binding with Mn2+, flow cytometry; 100% = Mn2+-driven binding gain fully reversed; inhibition, % at 10 µM (by protocol); 0.2% of 24,000 active; AID 529;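 active = inhibition above 50%; inconclusive = compound itself fluorescent, judged against control cell fluorescence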
Jurkat autofluor: counter-screen for VLA-4 integrin: compound autofluorescence in Jurkat cells; 0.61% of 24,000 active; fluorescence ratio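 (tested at 10 µM compound in the well)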; flow cytometry; active compounds read high; 1 = vehicle-only cell background;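 active = fluorescence ratio above 2.44, which is 1 plus 3 SD of all ratios; inconclusive = signal too bright to measure linearly, ratio around 10 or more; inactive = fluorescence ratio below 2.44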;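 also: green fluorescence of cells measured with 488 nm excitation and 530 nm emission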
Proteasome disasm: blocks ATP-dependent breakdown of the yeast 26S proteasome. 0.2% of 24,000 active. inhibition of disassembly, % (no concentration beside the values). AID 751. anti-FLAG beads, GFP-proteasome disassembly, flow cytometry;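 active = inhibition of disassembly above about 33%, limit read from the data; inconclusive = likely self-fluorescent, control bead median signal at least 40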;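 also: higher percent means more bead fluorescence retained so stronger block of disassembly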
FPR ligand: ligands of human FPR, also counter-screen for FPRL1 ligands; inhibition, % (concentration not given with the values); 0.74% of 24,000 active; FPR-expressing cells, fluorescent ligand binding, flow cytometry; P21462
VLA-4 allo ag: allosterically activates the human VLA-4 integrin. P13612. Jurkat cells, LDV-FITC binding, flow cytometry. activation, % at 10 µM (by protocol). 24,000 tested, under 10 active. AID 528;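 active = fluorescent ligand binding to cells raised by more than 40% of the manganese-induced maximum; inconclusive = compound's own fluorescence above 85% of the ligand control signal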
A number is an active result; n = inactive; u = inconclusive; x = no result given. Most compounds without a hit are left out; they make up all but 1.9% or so of the library. Rule as the data show it, unless noted: active = inhibition above about 30%; inconclusive = no clear call, values can overlap the other calls; inactive = below that.

SMILES	FPRL1 binder	VLA-4 antagonist	Jurkat autofluor	Proteasome disasm	FPR ligand	VLA-4 allo ag
CCCOc1ccc(C(CC(=O)O)NS(=O)(=O)c2ccc(NC(C)=O)cc2)cc1 (centres undefined)	n	n	n	n	n	n
CCCCCNC(=O)CCCCn1c(=O)[nH]c2cc(OCC)c(OCC)cc2c1=O	n	78	n	n	n	n
COc1ccc(OC)c(C2C(C(=O)c3cc4ccccc4o3)=C(O)C(=O)N2c2cc(C)on2)c1 (centres undefined)	n	x	x	x	33	x
CCOc1cc(C2C(C(=O)c3ccc(C)o3)=C(O)C(=O)N2CCc2ccccc2)ccc1O (centres undefined)	n	x	x	x	90	x
Cc1nnc(SCC(=O)Nc2nccs2)[nH]c1=O	n	n	n	n	n	n
CSC1=NCCN1C(=O)Cc1cccs1	n	n	n	n	n	n
CCCCn1c(NC(=O)CC)c(C#N)c2nc3ccccc3nc21	n	u	3.1	n	48	u
O=C(C1=C(O)C(=O)N(c2ncccn2)C1c1ccc(Cl)cc1)c1ccco1 (centres undefined)	n	x	x	x	n	x
Cc1nnc(SCc2nc3ccccc3s2)n1-c1ccccc1	n	u	2.8	u	n	u
CC(C)(C)NC(=O)C1CCCN(S(=O)(=O)c2cccc3cccnc23)C1 (centres undefined)	n	n	n	n	35	n
COc1ccccc1-c1c(C)oc2c(CN3CCN(CCO)CC3)c(O)ccc2c1=O	n	x	x	x	n	x
O=C(CN(Cc1ccc(F)cc1)C(=O)Cn1nnc2ccccc21)NCC1CCCO1 (centres undefined)	n	n	n	n	n	n
CC(=O)C1=C(C)N=c2s/c(=C/c3ccc4c(c3)OCO4)c(=O)n2C1c1ccc(N(C)C)cc1 (centres undefined)	n	u	8.5	n	u	u
CCn1c2ccccc2c2cc(N)ccc21	n	u	3.39	u	n	u
O=C(C1=C(O)C(=O)N(c2ncccn2)C1c1ccc(Cl)c(Cl)c1)c1ccco1 (centres undefined)	n	x	x	x	45	x
O=C(NCc1cccnc1)C1c2ccccc2C(=O)N1C1CCCCCC1 (centres undefined)	n	u	n	n	62.5	u
COCC(C)NC(=O)NC1(C(F)(F)F)Oc2ccc(Cl)cc2O1 (centres undefined)	n	n	n	n	n	n
CCN(C(=O)Cc1c(C(=O)O)[nH]c2ccccc12)c1cc(OC)ccc1OC	n	n	n	n	32.2	n
CCOC(=O)CSC1=NC(=O)CS1	n	u	n	n	n	u
O=C(Cc1ccc(-n2cccc2)cc1)N1CCc2ccccc21	n	u	4.9	n	n	u
NC(=O)c1oc2ccc(Cl)cc2c1NC(=O)CN1CCOCC1	n	n	n	n	n	n
CCCCCNC(=O)c1ccc2c(=O)[nH]c3c(C(=O)NCC4CCCO4)sc(=S)n3c2c1 (centres undefined)	n	u	n	n	40	u
CCOC(=O)Cc1cc(=O)n2[nH]c(C)c(-c3ccc(OC)cc3)c2n1	n	n	n	n	44	n
COC(=O)c1ccc2c(c1)N(Cc1nc(-c3ccc(Cl)cc3)oc1C)C(=O)C1CCCN21 (centres undefined)	n	n	n	137.8	n	n
COc1ccc(NC(=O)C2C(=O)N(CCO)C3(C)CC2c2ccccc2O3)cc1 (centres undefined)	n	n	n	n	n	n
SMILES	FPRL1 binder	VLA-4 antagonist	Jurkat autofluor	Proteasome disasm	FPR ligand	VLA-4 allo ag
Cc1noc(/C=C/N(C)C)c1S(=O)(=O)N1CCN(c2ccccc2)CC1	n	n	n	n	n	n
COc1cc(C2C(C(=O)c3ccco3)=C(O)C(=O)N2CCc2ccccc2)ccc1O (centres undefined)	n	x	x	x	63	x
COc1ccc(S(=O)(=O)NCC2CCC(C(=O)N3CCC4(CC3)OCCO4)CC2)cc1 (centres undefined)	n	n	n	n	n	n
O=C(NC1CCCC1)C1c2ccccc2C(=O)N1C1CCCCC1 (centres undefined)	n	n	n	n	n	n
CN1C(=O)C(C(=O)NC(C)(C)C)C2c3ccccc3OC13CCCCC23 (centres undefined)	n	n	n	n	n	n
CN1CC=C2C(C#N)=C(N)C(C#N)(C#N)C(Cc3ccccc3)C2C1 (centres undefined)	n	u	2.6	n	n	u
Cc1ccc(C(=O)C2=C(O)C(=O)N(Cc3ccccc3)C2c2cccnc2)o1 (centres undefined)	n	x	x	x	32	x
Cc1ccc(NC(=O)C2C(=O)N(CCO)C3(C)CC2c2ccccc2O3)cc1 (centres undefined)	40	n	n	n	31	n
COc1cccc(NS(=O)(=O)c2ccc(Br)s2)c1	u	u	2.9	n	u	u
COC(=O)c1ccc(COc2ncnc3c(Cl)cc(Cl)cc23)o1	n	n	n	n	n	n
O=C(NCc1cccnc1)C1c2ccccc2C(=O)N1C1CCCCCCC1 (centres undefined)	n	n	n	n	47.6	n
CC(C)C(NS(=O)(=O)c1cccs1)C(=O)NCc1ccc2c(c1)OCO2 (centres undefined)	n	n	n	n	n	n
COc1cccc2sc(Nc3nnc(-c4cccs4)o3)nc12	n	u	n	n	n	u
CCOC(=O)N1CCC(NC(=O)c2cc(C(=O)Nc3cccc(OC)c3)ccc2CO)CC1	n	n	n	n	n	n
C=CCN1C(=O)/C(=C2\SC(N3CCOCC3)=NC2=O)c2cc(Br)ccc21	n	n	n	n	n	n
COc1ccc(-c2nc(-c3ccc(Br)o3)no2)cc1OC	31	n	n	n	n	n
Cc1ccc(C)c(N2CCN(S(=O)(=O)c3c(C)noc3/C=C/N(C)C)CC2)c1	n	u	n	49	n	n
COc1ccc(S(=O)(=O)C(C#N)c2nc3ccccc3nc2N2CCCC(C)C2)cc1 (centres undefined)	n	u	3	n	n	u
COc1ccc(-n2ccnc2SCC(=O)Nc2ccc(OC)cc2OC)cc1	n	n	n	n	n	n
O=C1c2ccccc2-c2nccnc21	n	n	n	n	n	n
CC(C)=CC(=O)Nc1ccc(Br)cc1	n	n	n	n	n	n
COc1ccc(C2C(C(C)=O)=C(C)N=c3s/c(=C/c4ccc5c(c4)OCO5)c(=O)n32)cc1 (centres undefined)	n	n	n	n	n	n
COc1ccc(OC)c(C2/C(=C(/O)c3ccccc3)C(=O)C(=O)N2Cc2ccco2)c1 (centres undefined)	n	x	x	x	92	x
CCCOC(=O)CSc1nc(N)c(C#N)c(CC)c1C#N	n	n	n	n	n	n
COc1ccc(CCNc2oc(COc3ccccc3F)nc2C#N)cc1	n	n	n	48	n	n
